In all, about 39,000 compounds went through this assay and about 1,500 (3.8%) were called active. Shown is part of a subset that was picked to be rich in actives.
System: HSkMC (human skeletal muscle cells)
Experiment: cytotoxicity call (relative viability < 0.9)
Conditions: 10 µM

Compound | cytotoxicity call
COc1ccc(NC(=O)Nc2ccc3c(c2)C(=O)N([C@H](C)CO)C[C@@H](C)[C@@H](CN(C)Cc2ccc(Oc4ccccc4)cc2)O3)cc1 | inactive
Cc1ccccc1S(=O)(=O)N(C)C[C@@H]1Oc2ccc(NC(=O)Nc3cc(Cl)cc(Cl)c3)cc2CC(=O)N([C@@H](C)CO)C[C@@H]1C | active
C[C@@H]1CN([C@H](C)CO)C(=O)c2cc(NC(=O)NC3CCCCC3)ccc2O[C@@H]1CN(C)Cc1ccc(C(F)(F)F)cc1 | inactive
C[C@@H]1CN([C@@H](C)CO)C(=O)c2cc(NC(=O)Nc3ccc(F)cc3)ccc2O[C@@H]1CN(C)Cc1ccc(-c2ccccc2)cc1 | active
CC(C)NC(=O)N(C)C[C@H]1Oc2ccc(NS(=O)(=O)c3ccc(F)cc3)cc2CC(=O)N([C@@H](C)CO)C[C@H]1C | inactive
COc1ccc(NC(=O)Nc2ccc3c(c2)C(=O)N([C@@H](C)CO)C[C@H](C)[C@H](CN(C)Cc2ccc(C(=O)O)cc2)OCCCC[C@@H](C)O3)cc1 | inactive
COc1ccc(CN(C)C[C@@H]2Oc3ccc(NS(=O)(=O)c4c(C)noc4C)cc3CC(=O)N([C@H](C)CO)C[C@H]2C)cc1 | inactive
C[C@H](CO)N1C[C@H](C)[C@H](CN(C)Cc2ccc(-c3ccccc3)cc2)Oc2ccc(NC(=O)Nc3ccc(C(F)(F)F)cc3)cc2CC1=O | active
CCCNC(=O)C[C@@H]1CC[C@H]2[C@H](COc3ccc(NS(=O)(=O)c4ccccc4C)cc3C(=O)N2C)O1 | inactive
C[C@@H]1CN([C@H](C)CO)C(=O)c2cc(C#Cc3ccccn3)cnc2O[C@@H]1CN(C)C(=O)CCN1CCCCC1 | inactive
C[C@@H]1CN([C@@H](C)CO)C(=O)Cc2cc(NC(=O)Nc3ccc(C(F)(F)F)cc3)ccc2O[C@@H]1CN(C)S(=O)(=O)c1ccc(Cl)cc1 | active
C[C@H]1CN([C@@H](C)CO)C(=O)c2cc(NC(=O)NC3CCCCC3)ccc2O[C@@H]1CN(C)Cc1ccc(-c2ccccc2)cc1 | inactive
Cc1noc(C)c1NC(=O)N(C)C[C@@H]1OCCCC[C@@H](C)Oc2ccc(NC(=O)Nc3ccccc3)cc2C(=O)N([C@@H](C)CO)C[C@@H]1C | inactive
C[C@@H]1CN([C@@H](C)CO)C(=O)c2cc(C#Cc3ccccc3F)cnc2O[C@H]1CN(C)C(=O)c1ccc2c(c1)OCO2 | inactive
C[C@H](CO)N1C[C@H](C)[C@H](CN(C)Cc2ccc(O)cc2)OCc2ccccc2-c2c(n(C)c3ccccc23)C1=O | inactive
C[C@@H]1CN([C@@H](C)CO)C(=O)c2cccc(NC(=O)Nc3cccc4ccccc34)c2O[C@H]1CN(C)S(=O)(=O)c1cccs1 | inactive

Compound | cytotoxicity call
C[C@@H]1CN([C@H](C)CO[Si](C)(C)C(C)(C)C)C(=O)c2cc(NC(=O)C3CCCCC3)ccc2O[C@H]1CN(C)C(=O)c1ccc(Cl)cc1 | inactive
COCC(=O)N[C@@H]1C[C@H](CO)[C@H](O)C1 | inactive
C[C@@H]1CN([C@H](C)CO)C(=O)CCCn2cc(nn2)CO[C@H]1CN(C)C(=O)Nc1ccnc(N2CCOCC2)c1 | inactive
O=C(C1=C[C@@H](c2ccc3c(c2)OCO3)C[C@@H](OCCCCO)O1)N1CCN(Cc2ccc3c(c2)OCO3)CC1 | inactive
C[C@H]1CN([C@@H](C)CO)C(=O)Cc2cc(NS(=O)(=O)c3ccc(Cl)cc3)ccc2O[C@H]1CN(C)Cc1ccc(Oc2ccccc2)cc1 | active
C[C@@H]1CCCCO[C@@H](CN(C)S(=O)(=O)c2cn(C)cn2)[C@H](C)CN([C@@H](C)CO)C(=O)c2cc(NC(=O)CCCN(C)C)ccc2O1 | inactive
COc1ccc(S(=O)(=O)N(C)C[C@H]2OCCCC[C@H](C)Oc3ccc(NS(=O)(=O)c4cn(C)cn4)cc3C(=O)N([C@@H](C)CO)C[C@H]2C)cc1 | active
CCCNC(=O)c1cc2c(c(-c3cccc(-c4cc5ccccc5o4)c3)n1)[C@@H](CCO)N(C(=O)NC(C)C)C2 | inactive
CO[C@H]1CN(C)C(=O)c2ccc(NS(=O)(=O)CC(F)(F)F)cc2OC[C@H](C)N(C(=O)NC(C)C)C[C@H]1C | inactive
C[C@@H]1CN([C@@H](C)CO)C(=O)Cc2cc(NC(=O)Nc3ccc(C(F)(F)F)cc3)ccc2O[C@H]1CN(C)C(=O)NC1CCCCC1 | inactive
C[C@H]1CN([C@@H](C)CO)C(=O)c2cc(NC(=O)Nc3ccc(C(F)(F)F)cc3)ccc2O[C@H]1CN(C)S(=O)(=O)c1ccc(F)cc1 | inactive
C[C@H]1CN([C@@H](C)CO)C(=O)c2cccc(NC(=O)Nc3ccc(C(F)(F)F)cc3)c2O[C@H]1CN(C)Cc1ccc2c(c1)OCO2 | inactive
CO[C@@H]1CN(C)C(=O)c2ccc(NC(=O)Nc3ccccc3)cc2OC[C@@H](C)N(C(=O)CN(C)C)C[C@H]1C | inactive
CCN1C(=O)[C@H]2[C@H](O)CS[C@H]2C1=O | inactive
Cc1ccc(S(=O)(=O)Nc2ccc3c(c2)CC(=O)N([C@@H](C)CO)C[C@@H](C)[C@@H](CN(C)Cc2ccc(C(F)(F)F)cc2)O3)cc1 | active

— the antibiotic and cytotoxicity screens of Wong et al. (2023)
